Experimental findings from PubChem BioAssay (NCATS) are described below.

Values without a mark were called inactive. Inconclusive results are not listed. Calls of active or inactive are those of the source. Unless noted, calls come from the whole dose curve; as a rule, active = well fitted curve in the direction sought with a large enough effect; inconclusive = small, poorly fitted or top-dose-only effect, or another doubt; inactive = no such curve, though single readings can be large; an effect the other way counts as inactive or inconclusive.

The target in assay [1] is Lysosomal acid glucosylceramidase (Homo sapiens) (UniProt P04062). Kind of assay: Glucocerebrosidase-p2 (AID 348; in the data active = potency below about 10 µM; note: potency is the fitted concentration of half-maximal effect). The settings on record: purified GBA, blue fluorogenic substrate, 40 min. Put shortly: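 Compounds titrated from 0.6 nM upwards against 0.2 nM enzyme in pH 5.9 citric acid/KH2PO4, taurocholate, tween-20; blue fluorogenic substrate 80 uM, 40 min room temperature, stopped and read Ex 365/Em 440 for AC50.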
Sequence of Lysosomal acid glucosylceramidase (Homo sapiens) (P04062 whole entry, looked up): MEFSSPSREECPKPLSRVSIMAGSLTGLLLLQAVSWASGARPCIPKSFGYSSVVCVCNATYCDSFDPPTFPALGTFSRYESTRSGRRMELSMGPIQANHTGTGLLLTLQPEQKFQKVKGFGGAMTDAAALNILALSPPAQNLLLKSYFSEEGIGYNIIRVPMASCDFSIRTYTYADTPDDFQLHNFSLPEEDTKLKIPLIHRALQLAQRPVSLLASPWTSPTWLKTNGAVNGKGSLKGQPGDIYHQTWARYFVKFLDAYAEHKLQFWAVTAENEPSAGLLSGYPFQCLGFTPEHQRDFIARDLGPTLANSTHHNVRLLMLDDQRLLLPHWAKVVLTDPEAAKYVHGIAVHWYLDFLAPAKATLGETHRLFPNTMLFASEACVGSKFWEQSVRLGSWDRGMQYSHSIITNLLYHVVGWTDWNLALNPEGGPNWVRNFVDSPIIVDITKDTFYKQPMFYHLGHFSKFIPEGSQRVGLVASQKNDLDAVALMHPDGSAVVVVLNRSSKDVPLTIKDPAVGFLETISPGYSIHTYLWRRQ

Assay [2] is described as follows: AP1 Signaling Pathway (AID 357; active = well fitted curve in either direction with a large enough effect, not every such curve was filed as active;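 note: ME-180 reporter cells stimulated with EGF at its EC50 level; % is set by controls: 0 for no effect and ±100 for the full control effect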). Particulars: ME-180 AP-1-bla reporter, EGF-induced, beta-lactamase ratio, 5 h; at 7.69 µM (top of the series) unless noted. Put shortly: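 In this screen, ME-180 cells in Opti-MEM with 0.5% dialyzed FBS received EC50 EGF and compound titrations for 5 h. AP-1 reporter beta-lactamase was detected via CCF4 ratio, giving AC50 for positive and negative modulators.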

Assay [3] deals with Cytochrome P450 1A2 (Homo sapiens) (UniProt P05177). Kind of assay: p450-cyp1a2 (AID 410; calls by dose curve; note: potency is the fitted concentration of half-maximal effect). Particulars: recombinant CYP1A2, luciferin-ME demethylation, luminescence; series mostly up to 57 µM. The procedure, abridged: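 20nM CYP1A2 with 100uM Luciferin-ME (at Km) in 100mM KPO4; compound preincubated 10 min, NADPH regeneration added, 60 min at room temperature. Luciferin quantified by luminescence after detection reagent; normalized to 57 uM furafylline.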
Sequence of Cytochrome P450 1A2 (Homo sapiens) (P05177 whole entry, looked up): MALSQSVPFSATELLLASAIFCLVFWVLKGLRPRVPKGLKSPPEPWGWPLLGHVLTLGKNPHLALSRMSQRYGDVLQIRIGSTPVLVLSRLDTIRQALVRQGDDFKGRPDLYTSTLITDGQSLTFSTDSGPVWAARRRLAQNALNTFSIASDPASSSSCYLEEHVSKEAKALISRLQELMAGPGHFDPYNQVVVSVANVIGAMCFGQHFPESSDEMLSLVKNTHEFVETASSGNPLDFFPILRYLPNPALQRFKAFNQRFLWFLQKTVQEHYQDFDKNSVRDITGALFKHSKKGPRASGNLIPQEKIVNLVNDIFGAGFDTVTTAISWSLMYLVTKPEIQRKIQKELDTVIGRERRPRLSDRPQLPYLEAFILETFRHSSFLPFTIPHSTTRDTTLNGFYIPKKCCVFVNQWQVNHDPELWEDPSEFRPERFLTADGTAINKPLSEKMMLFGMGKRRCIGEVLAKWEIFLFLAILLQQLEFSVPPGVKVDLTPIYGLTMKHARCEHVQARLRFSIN

A short description of assay [4]: Stat Signaling Pathway (AID 446; active = well fitted curve in either direction with a large enough effect, not every such curve was filed as active;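 note: ME-180 cervical cancer cells given 40 pM IL-6 alongside compound; SIE-controlled beta-lactamase reporter measured as 460/530 nm FRET emission ratio; % is set by controls: 0 for no effect and ±100 for the full control effect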). Particulars: ME-180 (cervical carcinoma) SIE beta-lactamase reporter, IL-6 stimulated, 5 h; at 7.69 µM (top of the series) unless noted. Put shortly: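 IL-6/STAT signaling read in ME-180 cells via an SIE beta-lactamase reporter. Stimulus was 40 pM IL-6 (its AC50) for 5 hrs, so both activation and inhibition register.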
Assay [5] deals with Glucocorticoid receptor (Homo sapiens) (UniProt P04150). Kind of assay: GR-GFP Redistribution (AID 450;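 active = compounds whose dose series gives a full or clear partial fitted curve of increased nuclear translocation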; note: potency is the fitted concentration of half-maximal effect). The settings on record: U2OS GR-GFP nuclear translocation, laser cytometry, 2 h.
Sequence of Glucocorticoid receptor (Homo sapiens) (P04150 whole entry, looked up): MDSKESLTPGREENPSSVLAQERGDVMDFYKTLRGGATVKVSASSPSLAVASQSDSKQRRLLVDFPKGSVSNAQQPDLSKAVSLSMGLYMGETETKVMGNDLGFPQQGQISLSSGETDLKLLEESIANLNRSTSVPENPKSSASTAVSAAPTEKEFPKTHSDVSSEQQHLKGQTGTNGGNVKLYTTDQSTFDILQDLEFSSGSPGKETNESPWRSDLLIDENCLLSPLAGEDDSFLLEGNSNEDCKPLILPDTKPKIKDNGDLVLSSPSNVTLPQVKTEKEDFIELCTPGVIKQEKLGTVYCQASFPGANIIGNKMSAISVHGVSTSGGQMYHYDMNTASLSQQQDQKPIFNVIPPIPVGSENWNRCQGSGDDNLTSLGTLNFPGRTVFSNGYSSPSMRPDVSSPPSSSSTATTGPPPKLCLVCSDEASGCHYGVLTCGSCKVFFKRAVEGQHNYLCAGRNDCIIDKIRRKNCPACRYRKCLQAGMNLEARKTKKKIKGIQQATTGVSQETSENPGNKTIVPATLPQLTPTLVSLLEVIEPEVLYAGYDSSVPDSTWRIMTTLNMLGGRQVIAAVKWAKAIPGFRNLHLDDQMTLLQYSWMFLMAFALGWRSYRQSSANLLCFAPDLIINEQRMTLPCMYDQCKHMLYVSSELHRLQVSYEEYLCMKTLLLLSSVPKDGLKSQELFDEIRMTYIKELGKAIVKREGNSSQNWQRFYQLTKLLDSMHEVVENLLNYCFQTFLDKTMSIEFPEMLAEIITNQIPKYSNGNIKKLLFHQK
For assay [6] the target is unchanged. The experiment in a line: GR-EFC Redistribution (AID 451; calls by dose curve; note: potency is the fitted concentration of half-maximal effect). Particulars: CHO-K1 GR-EFC translocation, beta-gal luminescence, 2 h. The procedure, abridged:
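Translocation of GR-ED fusion to nuclear EA restores b-gal, read by luminescence after 1 h room-temperature detection. Engineered CHO-K1 biosensor cells, 1,000/well, exposed 2 h at 37 C to titrations up to 46 uM final.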

Assay [7] deals with Mitogen-activated protein kinase 10 (Mus musculus) (UniProt Q61831). The experiment in a line: JNK3 AlphaScreen Assay (AID 530; active = well fitted curve in either direction with a large enough effect, not every such curve was filed as active;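 note: kinase came from lysate of stimulated human HepG2 cells; signal reports phosphorylation of biotinylated GST-cJun 1-79 at Ser73 with 10 µM ATP; % is set by controls: 0 for no effect and ±100 for the full control effect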). Particulars: JNK3 lysate, c-Jun phosphorylation; series mostly up to 57.1 µM. Put shortly: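 Compound titrations were preincubated 15 minutes at room temperature with substrate, antibody and pre-activated JNK3-containing HepG2 lysate. Reactions were started with 10 uM ATP and stopped with EDTA-containing bead buffer for AlphaScreen detection.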

For assay [8], the target named is Cytochrome P450 3A4 (Homo sapiens) (UniProt P08684). The experiment in a line: qHTS Assay for Inhibitors and Substrates of Cytochrome P450 3A4 (AID 884). Note: potency is the fitted concentration of half-maximal effect; nearly all actives have a fitted effect of over 50% in size. The settings on record: recombinant CYP3A4, Luciferin-PPXE luminescence; series mostly up to 57.1 µM. The procedure, abridged: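 20 nM human CYP3A4 with 25 uM Luciferin-PPXE (at KM) in 200 mM KPO4, preincubated 10 min with compound; NADPH regeneration started a 60 min RT reaction. Luciferin detected by luminescence, normalized to 57 uM ketoconazole as full inhibition.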
Sequence of Cytochrome P450 3A4 (Homo sapiens) (P08684 whole entry, looked up): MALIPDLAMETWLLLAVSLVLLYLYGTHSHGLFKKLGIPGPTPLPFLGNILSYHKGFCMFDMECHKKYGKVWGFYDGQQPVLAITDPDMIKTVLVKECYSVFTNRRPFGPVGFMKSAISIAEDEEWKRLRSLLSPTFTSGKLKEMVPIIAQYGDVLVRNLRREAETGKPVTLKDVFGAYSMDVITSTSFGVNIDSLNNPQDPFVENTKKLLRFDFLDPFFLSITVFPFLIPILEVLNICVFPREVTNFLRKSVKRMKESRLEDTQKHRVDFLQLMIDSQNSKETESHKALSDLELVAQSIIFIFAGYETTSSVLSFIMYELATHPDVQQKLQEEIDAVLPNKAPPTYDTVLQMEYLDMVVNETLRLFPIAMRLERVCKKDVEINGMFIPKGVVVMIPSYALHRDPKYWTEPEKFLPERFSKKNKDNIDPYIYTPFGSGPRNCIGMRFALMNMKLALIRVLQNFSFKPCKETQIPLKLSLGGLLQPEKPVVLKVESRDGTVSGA
(In qHTS, concentration-response curves come from the screen itself.)

Assay [9] shares this target. The experiment in a line: qHTS Assay for Activators of Cytochrome P450 3A4 (AID 885). Note: nearly all actives have a fitted effect of over 65% in size. Particulars: recombinant CYP3A4, Luciferin-PPXE luminescence, 60 min; series mostly up to 57.1 µM. The procedure, abridged: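 Quantitative HTS format: compounds preincubated with 20nM human CYP3A4 and Luciferin-PPXE substrate at KM, reaction started by NADPH regeneration, stopped after 60 min, luciferase luminescence read 20 min later.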

Assay [10] concerns the target Dual specificity protein kinase CLK4 (Homo sapiens) (UniProt Q9HAZ1). Kind of assay: qHTS Assay for Inhibitors of CDC-like Kinase 4 (Kinase-Glo Assay) (AID 1770). Note: nearly all actives have a fitted effect of over 65% in size. Note: potency is the fitted concentration of half-maximal effect. The settings on record: recombinant Clk4, Kinase-Glo ATP depletion luminescence; series mostly up to 66.7 µM. Put shortly:
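25 nM Clk4 with 100 uM RS repeat peptide and 1 uM ATP (final) in Tris pH7.5, 10 mM MgCl2, 4.5 h at room temperature. Remaining ATP measured by Kinase-Glo luciferase luminescence.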

Assay [11] shares this target. The experiment in a line: qHTS Assay for Inhibitors of CDC-like Kinase 4 (ADP-Glo Assay) (AID 1771). Note: nearly all actives have a fitted effect of over 70% in size. Note: potency is the fitted concentration of half-maximal effect. Particulars: recombinant CLK4, ADP-Glo luminescence; series mostly up to 80 µM. The procedure, abridged:
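25 nM Clk4 with 100 uM RS repeat peptide and 1 uM ATP (final) in buffer with 2 mM MgCl2, 0.5 mM EGTA, 2.5 mM DTT, 0.01% Triton X-100; 1 h at room temperature; ADP-Glo luminescence for ADP formed.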

The target is the same in assay [12]. Kind of assay: qHTS Assay for Inhibitors of CDC-like Kinase 4 (ADP-FP Assay) (AID 1795). Note: nearly all actives have a fitted effect of over 60% in size. Note: potency is the fitted concentration of half-maximal effect. The settings on record: Transcreener ADP fluorescence polarization; series mostly up to 50 µM. Put shortly: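 Recombinant Clk4 (6.25 nM) phosphorylated 100 uM RS repeat peptide with 1 uM ATP in 25 mM Tris pH 7.5, 10 mM MgCl2, 0.5 mM EGTA, 2.5 mM DTT, 0.01% Triton X-100 for 1 h. ADP was detected by Transcreener ADP2 competitive fluorescence polarization after 30 min at room temperature.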

The target in assay [13] is Ubiquitin carboxyl-terminal hydrolase 1 (Homo sapiens) (UniProt O94782). Kind of assay: Inhibitors of USP1/UAF1: Pilot qHTS (AID 504865). Note: nearly all actives have a fitted effect of over 35% in size. Note: potency is the fitted concentration of half-maximal effect. The settings on record: purified USP1/UAF1, Ub-rhodamine cleavage fluorescence; series mostly up to 54.9 µM. Put shortly:
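USP1/UAF1 complex at 1 nM preincubated 15 min at room temperature with compound, then Ub-Rho substrate added at 150 nM final. Fluorescence (480/540 nm) read kinetically in 50 mM HEPES pH 7.8, 0.5 mM EDTA, 1 mM TCEP, 0.1 mg/ml BSA, 0.01% Tween-20.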

Assay [14] is described as follows: Primary qHTS for small molecule stabilizers of the endoplasmic reticulum resident proteome: Secreted ER Calcium Modulated Protein (SERCaMP) assay (AID 1508630). Note: % is set by controls: 0 for no effect and ±100 for the full control effect. Particulars: SH-SY5Y GLuc-SERCaMP (Gaussia luciferase released on ER calcium loss) secretion, thapsigargin, luminescence; series mostly up to 38.4 µM. Put shortly:
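GLuc-SERCaMP-expressing SH-SY5Y cells, pretreated 16 h with compound, are challenged with thapsigargin to empty ER calcium stores; after 4 h, coelenterazine is added directly to the medium and luminescence is imaged.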

Assay [15] addresses 3',5'-cyclic-AMP phosphodiesterase 4B (Homo sapiens) (UniProt Q07343). Kind of assay: qHTS Assay for Inhibitors of PDE-IV (AID 607; active = well fitted activation curve with a large enough effect in the main read-out, with a control signal flat, not every such curve was filed as active; note: % of control where 0% means no effect). Particulars: HEK293 ACTOne CNG channel cells, membrane potential fluorescence; series mostly up to 22.9 µM. The procedure, abridged: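 Live HEK293 cells with a modified cyclic nucleotide-gated (CNG) channel report intracellular cAMP via membrane-potential dye fluorescence (ex 535/em 590 nm). Endogenous PDE-IV was targeted. Compounds were tested at up to 22.9 uM final; RO 20-1724 100 uM served as control.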

In assay [16] the target is Cytochrome P450 2C19 (Homo sapiens) (UniProt P33261). The experiment in a line: qHTS Assay for Inhibitors and Substrates of Cytochrome P450 2C19 (AID 899). Note: potency is the fitted concentration of half-maximal effect; nearly all actives have a fitted effect of over 60% in size. The settings on record: recombinant CYP2C19, luciferin-H EGE luminescence; series mostly up to 57.1 µM. The procedure, abridged: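 Reactions contain 5nM enzyme, 10uM Luciferin-H EGE (KM) and 50mM KPO4; compound preincubates 10 min at 37C, NADPH regeneration starts turnover for 60 min. Luminescence after detection reagent gives activity.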
Sequence of Cytochrome P450 2C19 (Homo sapiens) (P33261 whole entry, looked up): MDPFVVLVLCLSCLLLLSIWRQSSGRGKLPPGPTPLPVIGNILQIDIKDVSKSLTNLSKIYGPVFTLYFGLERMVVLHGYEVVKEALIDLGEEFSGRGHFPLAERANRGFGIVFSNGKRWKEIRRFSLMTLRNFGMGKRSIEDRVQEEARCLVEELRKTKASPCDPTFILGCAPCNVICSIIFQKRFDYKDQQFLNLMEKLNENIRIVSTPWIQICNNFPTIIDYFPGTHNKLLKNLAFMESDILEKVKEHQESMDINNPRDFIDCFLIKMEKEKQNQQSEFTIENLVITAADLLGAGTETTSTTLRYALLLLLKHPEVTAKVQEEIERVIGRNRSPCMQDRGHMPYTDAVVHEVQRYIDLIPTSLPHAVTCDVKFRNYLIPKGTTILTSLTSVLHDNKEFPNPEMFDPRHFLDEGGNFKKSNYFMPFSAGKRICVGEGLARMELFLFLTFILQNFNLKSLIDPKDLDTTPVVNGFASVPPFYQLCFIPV

The nature of assay [17]: NFAT Signaling Pathway (AID 444; active = well fitted curve in either direction with a large enough effect, not every such curve was filed as active). Particulars: Jurkat NFAT-bla M1, carbachol, beta-lactamase ratio, 5 h; at 7.69 µM (top of the series) unless noted. Put shortly:
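Read-out: CCF4 FRET ratio (460 nm/530 nm) after 1 h RT dye loading, used for %activity and AC50 from titration series. Cells: Jurkat NFAT-β-lactamase/M1 line, treated with compound plus 1 uM carbachol for 5 h, 37 °C.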

Sequence of Ubiquitin carboxyl-terminal hydrolase 1 (Homo sapiens) (O94782 whole entry, looked up): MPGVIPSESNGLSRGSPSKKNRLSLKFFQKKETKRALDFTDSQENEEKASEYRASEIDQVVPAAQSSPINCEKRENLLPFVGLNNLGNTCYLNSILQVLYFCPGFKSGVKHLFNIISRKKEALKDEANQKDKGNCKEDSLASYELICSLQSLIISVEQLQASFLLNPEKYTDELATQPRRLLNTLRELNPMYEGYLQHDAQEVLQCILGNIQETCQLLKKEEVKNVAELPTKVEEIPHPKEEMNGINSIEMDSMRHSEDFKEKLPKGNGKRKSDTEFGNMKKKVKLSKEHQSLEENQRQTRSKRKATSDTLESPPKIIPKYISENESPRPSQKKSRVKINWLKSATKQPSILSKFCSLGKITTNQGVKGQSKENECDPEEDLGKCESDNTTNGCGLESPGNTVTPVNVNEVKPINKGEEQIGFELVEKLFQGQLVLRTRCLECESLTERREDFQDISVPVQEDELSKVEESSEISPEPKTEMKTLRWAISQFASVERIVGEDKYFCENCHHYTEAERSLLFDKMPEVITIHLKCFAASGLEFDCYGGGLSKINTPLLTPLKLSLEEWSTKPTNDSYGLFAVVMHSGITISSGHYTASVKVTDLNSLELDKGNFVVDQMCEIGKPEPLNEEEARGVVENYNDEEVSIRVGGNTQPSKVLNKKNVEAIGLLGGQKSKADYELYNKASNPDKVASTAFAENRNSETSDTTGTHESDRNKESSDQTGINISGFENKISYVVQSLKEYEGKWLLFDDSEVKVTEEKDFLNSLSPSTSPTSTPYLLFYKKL
Sequence of 3',5'-cyclic-AMP phosphodiesterase 4B (Homo sapiens) (Q07343 whole entry, looked up): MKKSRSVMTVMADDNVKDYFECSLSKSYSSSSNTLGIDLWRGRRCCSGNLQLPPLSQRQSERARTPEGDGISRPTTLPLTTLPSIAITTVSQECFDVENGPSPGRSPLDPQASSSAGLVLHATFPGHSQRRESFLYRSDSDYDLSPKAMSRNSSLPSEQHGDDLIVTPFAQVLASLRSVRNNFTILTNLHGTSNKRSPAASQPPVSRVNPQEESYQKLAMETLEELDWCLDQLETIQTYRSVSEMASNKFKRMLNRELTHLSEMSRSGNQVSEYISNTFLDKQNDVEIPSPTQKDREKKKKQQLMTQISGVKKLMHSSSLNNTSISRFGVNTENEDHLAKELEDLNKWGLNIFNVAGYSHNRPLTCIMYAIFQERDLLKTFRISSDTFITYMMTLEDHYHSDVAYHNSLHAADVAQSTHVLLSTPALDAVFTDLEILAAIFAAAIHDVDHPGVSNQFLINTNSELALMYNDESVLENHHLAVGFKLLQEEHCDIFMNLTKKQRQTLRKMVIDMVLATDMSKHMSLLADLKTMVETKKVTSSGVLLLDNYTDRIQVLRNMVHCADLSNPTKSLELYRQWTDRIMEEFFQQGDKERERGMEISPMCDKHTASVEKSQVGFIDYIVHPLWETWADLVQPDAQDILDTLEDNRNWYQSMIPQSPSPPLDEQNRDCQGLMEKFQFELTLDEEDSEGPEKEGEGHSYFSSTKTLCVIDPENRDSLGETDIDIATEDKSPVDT
Sequence of Dual specificity protein kinase CLK4 (Homo sapiens) (Q9HAZ1 whole entry, looked up): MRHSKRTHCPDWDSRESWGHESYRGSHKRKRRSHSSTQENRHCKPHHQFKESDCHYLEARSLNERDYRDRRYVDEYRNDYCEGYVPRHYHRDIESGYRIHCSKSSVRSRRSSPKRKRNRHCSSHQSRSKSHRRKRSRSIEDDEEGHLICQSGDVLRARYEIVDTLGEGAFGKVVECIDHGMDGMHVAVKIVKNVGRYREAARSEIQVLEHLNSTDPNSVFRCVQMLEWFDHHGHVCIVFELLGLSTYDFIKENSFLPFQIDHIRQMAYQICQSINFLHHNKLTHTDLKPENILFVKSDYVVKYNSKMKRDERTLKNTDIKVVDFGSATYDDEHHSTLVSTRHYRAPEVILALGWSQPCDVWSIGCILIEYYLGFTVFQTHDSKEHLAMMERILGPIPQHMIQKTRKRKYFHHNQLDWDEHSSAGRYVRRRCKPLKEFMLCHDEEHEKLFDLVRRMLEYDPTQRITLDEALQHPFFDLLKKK

Regarding `FC(F)(F)c1ccccc1-c1cncnc1NCc1cccs1`, the Potency in assay [1] is > 11.4 µM; in assay [3] it was 20 µM (active); in assay [5], > 46 µM; in assay [6], > 46 µM; in [8] it was 0.251 µM (active). Further, the activity change, negative = inhibition in assay [2] is 10.5%. The activity, negative = inhibition in [4] was -1.4%. In addition, the Potency entry in [7], in assay [9], in [10], in assay [11], in [12] and in assay [13] was “inactive” throughout. Also, the outcome in assay [14] was inactive.
Consider `Cc1noc(C)c1-c1ccc2ncnc(NCCN3CCOCC3)c2c1`, for which the Potency in assay [1] is > 11.4 µM; in [3], 15.8 µM (active); in [5], > 46 µM; in [6], > 46 µM; in [10], 8.91 µM (active); in [11], 6.31 µM (active). In assay [12], the Potency was 8.91 µM (active). Further, the activity change, negative = inhibition in assay [2] is 1.93%. In addition, the activity, negative = inhibition in assay [4] was -22.6%. The Potency entry in assay [7], in assay [15], in assay [9] and in [13] was “inactive” in each case. For the same compound, the result in [14] was inactive.
For the compound `COc1cccc(Nc2ncc3nc(-c4cccs4)c(=O)n(Cc4cccs4)c3n2)c1`, the Potency is > 11.4 µM in assay [1]; 2 µM (active) in assay [3]; > 9.22 µM in [5]; > 46 µM in [6]; 20 µM (active) in [13]. Further, the activity change, negative = inhibition in [2] is -19.6%. The activity, negative = inhibition in [4] was -4.04%. The Potency entry in assay [7], in [15], in [10], in assay [11] and in [12] was “inactive” each time. The outcome in [14] was inactive.
Take `O=c1c(-c2cc(F)cc(F)c2)nc2cnc(N3CCOCC3)nc2n1CCc1ccccc1`: the Potency is > 11.4 µM in assay [1], 2.51 µM (active) in [3], > 9.22 µM in assay [5] and > 46 µM in assay [6]. Moreover, in assay [2], the activity change, negative = inhibition was 29.6%. Further, the Potency entry in [7], in [15], in [10], in assay [11], in assay [12] and in assay [13] was “inactive” throughout. In addition, the outcome in assay [14] was inactive.
Consider `Cc1noc(C)c1-c1ccc2ncnc(NCc3cccs3)c2c1`, for which the Potency in [1] was > 11.4 µM; in assay [3], 0.398 µM (active); in assay [5], > 46 µM; in assay [6] it was > 46 µM; in assay [16] it was 1.26 µM (active); in [10], 0.501 µM (active). Moreover, the Potency in assay [11] was 0.447 µM (active); in [12] it was 0.158 µM (active). The activity change, negative = inhibition in assay [2] is 20.1%. The Potency result in assay [7] and in [9] was “inactive” throughout. Further, the outcome in [14] was inactive.
In the case of `COc1ccc(-c2nc3cnc(OC)nc3n(CCC#N)c2=O)cc1`, the Potency in assay [1] is > 11.4 µM; in [3] it was 6.31 µM (active); in [5], > 9.22 µM; in [6], > 46 µM. The activity change, negative = inhibition in [2] was -7.37%; in [17] it was -4.16%. Further, the Potency result in assay [7], in assay [15], in [10], in [11], in [12] and in assay [13] was “inactive” in each case. The outcome in assay [14] was inactive.
